The text below walks through data of PubChem BioAssay (EPA / NIEHS).

The target of test [1] is Glucocorticoid receptor (Homo sapiens) (UniProt P04150). As to the kind of experiment: ATG_GR_TRANS: Attagene TRANS-FACTORIAL HepG2 Assay for human Glucocorticoid Receptor (GR) (AID 2282978; active = hit-call score of the fitted dose curve at least 0.9, where 1 is the maximum;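 also: activators score as hits since higher reporter transcript over DMSO is fitted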). Particulars: HepG2 Attagene TRANS GR reporter, mRNA transcription. Summed up: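 Reporter transcript levels, detected by fluorescence after RT-PCR and capillary electrophoresis, served as the endpoint. HepG2 cells bearing transfected GAL4-UAS reporters responsive to NR-GAL4 chimeras were incubated with compound 24 h; DMSO defined baseline.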
Glucocorticoid receptor (Homo sapiens), sequence (P04150 whole entry, looked up, the tested form may be a part): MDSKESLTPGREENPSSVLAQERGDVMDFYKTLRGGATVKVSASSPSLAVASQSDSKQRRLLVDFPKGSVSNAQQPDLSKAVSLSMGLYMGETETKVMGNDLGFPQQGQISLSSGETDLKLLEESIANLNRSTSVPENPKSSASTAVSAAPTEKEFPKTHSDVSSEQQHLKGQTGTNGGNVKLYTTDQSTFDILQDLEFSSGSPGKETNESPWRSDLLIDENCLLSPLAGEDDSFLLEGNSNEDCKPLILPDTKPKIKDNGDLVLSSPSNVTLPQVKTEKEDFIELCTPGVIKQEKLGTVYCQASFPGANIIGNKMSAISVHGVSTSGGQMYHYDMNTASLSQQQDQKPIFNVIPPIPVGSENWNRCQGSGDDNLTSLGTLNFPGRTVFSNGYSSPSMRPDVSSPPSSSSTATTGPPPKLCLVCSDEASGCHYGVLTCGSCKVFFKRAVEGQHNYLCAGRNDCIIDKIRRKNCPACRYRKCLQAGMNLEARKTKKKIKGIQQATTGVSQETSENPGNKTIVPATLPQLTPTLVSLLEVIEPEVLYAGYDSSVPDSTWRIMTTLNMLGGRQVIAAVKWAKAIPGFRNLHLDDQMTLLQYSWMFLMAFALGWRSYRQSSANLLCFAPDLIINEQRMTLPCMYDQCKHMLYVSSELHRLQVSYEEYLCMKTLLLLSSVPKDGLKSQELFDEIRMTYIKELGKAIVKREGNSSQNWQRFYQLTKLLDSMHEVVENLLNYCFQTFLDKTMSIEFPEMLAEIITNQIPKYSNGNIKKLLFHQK

The target of test [2] is Oxysterols receptor LXR-beta (Homo sapiens) (UniProt P55055). As to the kind of experiment: ATG_LXRb_TRANS: Attagene TRANS-FACTORIAL HepG2 Assay for human Liver X Receptor beta (LXRb) (AID 2282981; active = hit-call score of the fitted dose curve at least 0.9, where 1 is the maximum). Conditions: HepG2 Attagene TRANS GAL4-LXRb reporter, mRNA. An outline of the steps: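 Readout: fluorescent reporter mRNA fragments resolved by capillary electrophoresis after RT-PCR. System: transiently transfected human HepG2, exogenous LXRb-Gal4 chimera driving GAL4-UAS reporter, 24 h dosing. Activity fitted upward against DMSO baseline.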
Oxysterols receptor LXR-beta (Homo sapiens), sequence (P55055 whole entry, looked up, the tested form may be a part): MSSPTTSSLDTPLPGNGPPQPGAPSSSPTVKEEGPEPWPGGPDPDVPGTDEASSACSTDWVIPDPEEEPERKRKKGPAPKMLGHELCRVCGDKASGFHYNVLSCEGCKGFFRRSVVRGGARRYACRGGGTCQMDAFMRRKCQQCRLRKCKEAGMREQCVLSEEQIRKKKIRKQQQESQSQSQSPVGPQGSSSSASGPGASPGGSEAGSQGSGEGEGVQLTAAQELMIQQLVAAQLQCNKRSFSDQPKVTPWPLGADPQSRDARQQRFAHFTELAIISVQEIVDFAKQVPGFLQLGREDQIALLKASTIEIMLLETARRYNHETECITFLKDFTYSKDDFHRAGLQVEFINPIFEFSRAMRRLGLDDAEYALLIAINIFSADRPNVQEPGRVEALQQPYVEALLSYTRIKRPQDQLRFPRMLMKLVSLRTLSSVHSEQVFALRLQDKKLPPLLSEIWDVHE

Test [3] addresses Hepatocyte nuclear factor 4-alpha (Homo sapiens) (UniProt P41235). As to the kind of experiment: ATG_HNF4a_TRANS: Attagene TRANS-FACTORIAL HepG2 Assay for human Hepatocyte Nuclear Factor 4 alpha (HNF4a) (AID 2282982; active = hit-call score of the fitted dose curve at least 0.9, where 1 is the maximum). Conditions: HepG2 HNF4a transactivation reporter, mRNA readout. An outline of the steps:
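Transient MRTU transfection of HepG2, 24 h dosing. Readout: reporter mRNA via RT-PCR + capillary electrophoresis, fluorescence; activity fit upward relative to DMSO control.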

Test [4] can be described thus: ATG_M_06_TRANS: Attagene TRANS-FACTORIAL HepG2 Assay for M06 Transcription Factor (Internal Marker) (AID 2282983; active = hit-call score of the fitted dose curve at least 0.9, where 1 is the maximum). Particulars: HepG2 Attagene TRANS M06 internal marker reporter. Summed up:
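Read-out: fluorescent reporter cDNA fragments resolved by capillary electrophoresis after RT-PCR and HpaI cut. Source cells were HepG2 carrying transfected multi-reporter GAL4 constructs, dosed 24 h. Increase over DMSO control analysed.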

The target in test [5] is Transcriptional activator Myb (Homo sapiens) (UniProt P10242). Description: ATG_Myb_CIS: Attagene CIS-FACTORIAL HepG2 Assay for human Myeloblastosis (Myb) Proto-Oncogene Transcription Factor (AID 2282986). Conditions: HepG2 Attagene CIS-FACTORIAL Myb reporter transcription; actives raise or lower the signal. An outline of the steps:
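Transiently transfected HepG2 cells, treated 24 h. Reporter mRNA quantified by RT-PCR/capillary electrophoresis; bidirectional fit relative to DMSO.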

Test [6] has as its target Nuclear respiratory factor 1 (Homo sapiens) (UniProt Q16656). As to the kind of experiment: ATG_NRF1_CIS: Attagene CIS-FACTORIAL HepG2 Assay for human Nuclear Respiratory Factor 1 (NRF1) Orphan Gene (AID 2282987). Conditions: HepG2 NRF1 cis-element reporter, Attagene multiplex; actives raise or lower the signal. Summed up: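 Cells (HepG2, transient MRTU transfection) are exposed to compound for 24 h, then RNA isolated and reporter mRNA amplified and fluorescently labelled. Fragments are separated by capillary electrophoresis; signal change is fitted bidirectionally relative to DMSO.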

Test [7] can be described thus: ATG_NFI_CIS: Attagene CIS-FACTORIAL HepG2 Assay for human Nuclear Factor I (NFI) (AID 2282989). Conditions: HepG2 cis-regulatory reporter, NFI response element transcription; actives raise or lower the signal. An outline of the steps:
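Read-out: reporter mRNA via RT-PCR plus capillary electrophoresis with fluorescence detection. Transiently transfected HepG2 (endogenous TF activity on cis promoters), 24 h compound exposure; gain or loss of signal fitted against DMSO.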

Test [8] has as its target Myc proto-oncogene protein (Homo sapiens) (UniProt P01106). Description: ATG_Myc_CIS: Attagene CIS-FACTORIAL HepG2 Assay for human Myelocytomatosis (Myc) Proto-Oncogene Transcription Factor (AID 2282990). Particulars: HepG2, Attagene cis-reporter transcription factor activity; actives raise or lower the signal. Summed up:
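Fluorescence intensity of reporter-specific cDNA fragments, separated by capillary electrophoresis, gives the signal. Transfected HepG2 cells carrying cis-promoter reporter constructs are incubated with compound for 24 h; DMSO serves as baseline.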

A short description of test [9]: ATG_NRF2_ARE_CIS: Attagene CIS-FACTORIAL HepG2 Assay for human Nuclear Factor Erythroid 2 Related Factor 2 (NFR2) response to Antioxidant Response Elements (ARE) (AID 2282992). Particulars: HepG2 Attagene ARE/NRF2 reporter, transcription factor activity; actives raise or lower the signal. Summed up: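 Endogenous transcription factor activity read out as reporter transcript levels (RT-PCR plus capillary electrophoresis, fluorescence) in transiently transfected HepG2 cells. Measured at 24 h after dosing; gain or loss of signal fitted versus DMSO.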

Test [10] is described as follows: ATG_Oct_MLP_CIS: Attagene CIS-FACTORIAL HepG2 Assay for human Octamer-Binding Transcription Factor (Oct) (AID 2282993). Conditions: HepG2 Attagene cis-factorial Oct reporter, mRNA; actives raise or lower the signal. An outline of the steps: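 Read-out: reporter mRNA via RT-PCR plus capillary electrophoresis of 6-FAM-labelled fragments. Transiently transfected HepG2, 24 h exposure, endogenous TF activity on cis elements. Gain or loss of signal fitted relative to DMSO.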

In test [11] the target is Cellular tumor antigen p53 (Homo sapiens) (UniProt P04637). Description: ATG_p53_CIS: Attagene CIS-FACTORIAL HepG2 Assay for human p53 Transcription Factor (AID 2282994). Conditions: HepG2 p53 cis-element reporter, Attagene mRNA; actives raise or lower the signal. An outline of the steps:
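Endogenous p53 activity read in transiently transfected HepG2 from a cis-element-driven reporter transcript after 24 h exposure. RNA reverse-transcribed, PCR-amplified, fluorescently labelled and sized by capillary electrophoresis; gain or loss fitted against DMSO baseline.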

For test [12], the target named is Nuclear receptor subfamily 4 group A member 2 (Homo sapiens) (UniProt P43354). Description: ATG_NURR1_TRANS: Attagene TRANS-FACTORIAL HepG2 Assay for human Nuclear Receptor Related Protein 1 (NURR1) (AID 2282985; active = hit-call score of the fitted dose curve at least 0.9, where 1 is the maximum). Particulars: HepG2 Attagene TRANS reporter, mRNA readout. Summed up:
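Read-out: reporter mRNA induction by RT-PCR plus capillary electrophoresis with fluorescence detection, after 24 h dosing of transfected HepG2 cells. Exogenous NR-Gal4 chimera activity drives GAL4-UAS reporter; activity fitted upward versus DMSO.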

The nature of test [13]: ATG_NF_kB_CIS: Attagene CIS-FACTORIAL HepG2 Assay for human Nuclear Factor Kappa B (NF-kB) (AID 2282991). Particulars: HepG2 Attagene cis-factorial NF-kB reporter mRNA; actives raise or lower the signal. An outline of the steps:
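Measures mRNA induction of an NF-kB-responsive cis-element reporter in HepG2 cells transfected with multiple reporter units, sampled 24 h post-dosing; quantified by fluorescence after RT-PCR and capillary electrophoresis, fitted for activation or inhibition against DMSO.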

A short description of test [14]: ATG_M_32_TRANS: Attagene TRANS-FACTORIAL HepG2 Assay for M32 Transcription Factor (Internal Marker) (AID 2282984; active = hit-call score of the fitted dose curve at least 0.9, where 1 is the maximum;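 also: transcript level of a background control reporter unit measured by RT-PCR and capillary electrophoresis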). Particulars: HepG2 Attagene TRANS M32 internal marker reporter. An outline of the steps: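 Read-out: fluorescent reporter cDNA fragments resolved by capillary electrophoresis after RT-PCR of total RNA. Transfected HepG2 cells were exposed to chemical for 24 h. Activity scored in the positive direction relative to DMSO.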

Test [15] concerns the target Bile acid receptor (Homo sapiens) (UniProt Q96RI1). As to the kind of experiment: ATG_FXR_TRANS: Attagene TRANS-FACTORIAL HepG2 Assay for Farnesoid X Receptor (FXR) (AID 2282979; active = hit-call score of the fitted dose curve at least 0.9, where 1 is the maximum;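 also: hits raise reporter mRNA above DMSO so AC50 marks FXR activation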). Conditions: HepG2 Attagene TRANS FXR-GAL4 reporter transcription. Summed up: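 Read-out: fluorescent reporter transcripts quantified by capillary electrophoresis after RT-PCR of total RNA. Source cells were HepG2 transiently carrying chimeric NR-GAL4 plus GAL4-UAS reporter units, dosed 24 h. Activity fitted upward relative to DMSO baseline.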

In test [16] the target is Oxysterols receptor LXR-alpha (Homo sapiens) (UniProt Q13133). Description: ATG_LXRa_TRANS: Attagene TRANS-FACTORIAL HepG2 Assay for human Liver X Receptor alpha (LXRa) (AID 2282980; active = hit-call score of the fitted dose curve at least 0.9, where 1 is the maximum). Conditions: HepG2 Attagene TRANS reporter, LXRa transactivation. An outline of the steps: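 Read-out: reporter transcript levels by RT-PCR plus capillary electrophoresis, fluorescence intensity. Transiently transfected HepG2, exogenous NR-GAL4 chimera, GAL4-UAS reporters; 24 h compound exposure. Activity = increase over DMSO negative control.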

By AC50 is commonly meant the concentration giving half of the maximal activity seen.

Each structure is given as a SMILES string. Inconclusive results are not listed. Activity calls are given as the source filed them. The calls were made as follows, unless noted: active = hit-call score of the fitted dose curve at least 0.9, where 1 is the maximum; inactive = score below 0.9.

Myc proto-oncogene protein (Homo sapiens), sequence (P01106 whole entry, looked up, the tested form may be a part): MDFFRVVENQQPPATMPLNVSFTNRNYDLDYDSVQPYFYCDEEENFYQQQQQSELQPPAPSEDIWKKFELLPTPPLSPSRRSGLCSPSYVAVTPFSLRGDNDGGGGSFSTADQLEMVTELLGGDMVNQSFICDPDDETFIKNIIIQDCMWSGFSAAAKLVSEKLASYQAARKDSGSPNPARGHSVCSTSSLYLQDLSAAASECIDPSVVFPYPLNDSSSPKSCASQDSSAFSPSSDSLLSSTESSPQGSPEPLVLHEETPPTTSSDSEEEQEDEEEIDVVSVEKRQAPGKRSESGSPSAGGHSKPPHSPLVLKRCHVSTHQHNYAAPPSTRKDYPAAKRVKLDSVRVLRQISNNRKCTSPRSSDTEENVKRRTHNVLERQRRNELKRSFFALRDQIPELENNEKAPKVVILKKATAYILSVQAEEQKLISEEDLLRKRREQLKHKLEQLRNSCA
Cellular tumor antigen p53 (Homo sapiens), sequence (P04637 whole entry, looked up): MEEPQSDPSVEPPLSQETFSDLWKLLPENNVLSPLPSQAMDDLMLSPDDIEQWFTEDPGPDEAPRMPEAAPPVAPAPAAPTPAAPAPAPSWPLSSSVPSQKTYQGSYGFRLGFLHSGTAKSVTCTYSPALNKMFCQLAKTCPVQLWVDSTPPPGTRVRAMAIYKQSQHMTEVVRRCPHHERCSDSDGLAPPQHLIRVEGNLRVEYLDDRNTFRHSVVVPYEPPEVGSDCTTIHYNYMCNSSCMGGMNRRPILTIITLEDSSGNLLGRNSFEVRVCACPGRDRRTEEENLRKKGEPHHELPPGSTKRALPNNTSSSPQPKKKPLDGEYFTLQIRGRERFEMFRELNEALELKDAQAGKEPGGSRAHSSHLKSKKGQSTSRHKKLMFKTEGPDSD
Nuclear receptor subfamily 4 group A member 2 (Homo sapiens), sequence (P43354 whole entry, looked up, the tested form may be a part): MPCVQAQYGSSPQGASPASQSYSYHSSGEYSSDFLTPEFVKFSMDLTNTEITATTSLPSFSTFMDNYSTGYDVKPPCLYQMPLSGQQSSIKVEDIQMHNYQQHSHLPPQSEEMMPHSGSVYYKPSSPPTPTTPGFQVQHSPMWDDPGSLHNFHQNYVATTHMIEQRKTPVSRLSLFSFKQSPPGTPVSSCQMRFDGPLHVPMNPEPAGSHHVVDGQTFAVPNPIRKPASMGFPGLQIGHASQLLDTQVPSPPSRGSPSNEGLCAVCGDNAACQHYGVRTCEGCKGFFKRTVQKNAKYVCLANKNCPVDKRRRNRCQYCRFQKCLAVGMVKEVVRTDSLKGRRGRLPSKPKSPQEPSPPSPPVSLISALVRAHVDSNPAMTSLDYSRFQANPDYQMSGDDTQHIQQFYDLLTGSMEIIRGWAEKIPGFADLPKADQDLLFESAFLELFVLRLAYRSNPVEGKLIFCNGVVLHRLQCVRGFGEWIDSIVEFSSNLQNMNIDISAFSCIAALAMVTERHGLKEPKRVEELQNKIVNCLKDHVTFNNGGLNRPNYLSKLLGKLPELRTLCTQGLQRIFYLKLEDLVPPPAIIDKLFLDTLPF
Transcriptional activator Myb (Homo sapiens), sequence (P10242 whole entry, looked up): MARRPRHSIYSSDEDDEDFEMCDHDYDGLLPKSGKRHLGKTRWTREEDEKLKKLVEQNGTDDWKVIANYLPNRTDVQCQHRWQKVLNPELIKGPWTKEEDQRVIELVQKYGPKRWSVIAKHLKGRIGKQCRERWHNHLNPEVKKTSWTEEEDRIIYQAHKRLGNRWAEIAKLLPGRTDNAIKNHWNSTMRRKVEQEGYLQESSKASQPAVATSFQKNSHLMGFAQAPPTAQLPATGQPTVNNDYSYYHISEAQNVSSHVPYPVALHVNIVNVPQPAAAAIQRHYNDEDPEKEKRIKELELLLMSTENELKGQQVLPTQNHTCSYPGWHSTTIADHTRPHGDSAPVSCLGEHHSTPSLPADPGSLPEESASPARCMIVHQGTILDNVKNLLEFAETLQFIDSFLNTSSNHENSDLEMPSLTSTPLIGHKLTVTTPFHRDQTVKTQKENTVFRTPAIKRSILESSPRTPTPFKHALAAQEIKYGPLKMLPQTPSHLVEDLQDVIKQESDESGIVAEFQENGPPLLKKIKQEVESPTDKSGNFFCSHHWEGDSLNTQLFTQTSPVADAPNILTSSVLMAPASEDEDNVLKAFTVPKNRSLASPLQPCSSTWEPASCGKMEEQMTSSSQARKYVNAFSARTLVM
Hepatocyte nuclear factor 4-alpha (Homo sapiens), sequence (P41235 whole entry, looked up): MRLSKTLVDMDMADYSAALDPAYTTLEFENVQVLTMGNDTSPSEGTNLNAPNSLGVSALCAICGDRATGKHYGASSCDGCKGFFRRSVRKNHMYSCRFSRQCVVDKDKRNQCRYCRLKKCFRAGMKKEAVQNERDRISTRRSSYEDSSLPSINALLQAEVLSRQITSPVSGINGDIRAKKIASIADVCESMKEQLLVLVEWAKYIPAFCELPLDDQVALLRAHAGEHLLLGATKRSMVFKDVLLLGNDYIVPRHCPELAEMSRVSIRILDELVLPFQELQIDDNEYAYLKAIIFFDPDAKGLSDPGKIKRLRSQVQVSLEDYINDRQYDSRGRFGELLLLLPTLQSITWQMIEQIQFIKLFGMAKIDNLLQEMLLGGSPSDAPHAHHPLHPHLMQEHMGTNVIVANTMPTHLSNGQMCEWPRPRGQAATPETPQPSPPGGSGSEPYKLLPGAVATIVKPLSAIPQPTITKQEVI
Nuclear respiratory factor 1 (Homo sapiens), sequence (Q16656 whole entry, looked up, the tested form may be a part): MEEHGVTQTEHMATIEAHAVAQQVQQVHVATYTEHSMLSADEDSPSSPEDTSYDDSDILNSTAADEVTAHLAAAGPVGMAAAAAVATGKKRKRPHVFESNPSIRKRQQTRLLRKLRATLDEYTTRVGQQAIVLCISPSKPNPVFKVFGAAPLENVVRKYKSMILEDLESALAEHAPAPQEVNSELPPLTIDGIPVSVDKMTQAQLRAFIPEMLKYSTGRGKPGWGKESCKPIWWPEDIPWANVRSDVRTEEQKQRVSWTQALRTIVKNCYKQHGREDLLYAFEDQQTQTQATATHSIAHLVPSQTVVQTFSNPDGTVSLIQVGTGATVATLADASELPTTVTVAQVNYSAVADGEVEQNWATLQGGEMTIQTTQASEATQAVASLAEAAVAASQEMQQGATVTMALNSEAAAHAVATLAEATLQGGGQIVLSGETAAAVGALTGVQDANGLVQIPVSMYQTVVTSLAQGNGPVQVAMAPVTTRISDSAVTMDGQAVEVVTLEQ
Bile acid receptor (Homo sapiens), sequence (Q96RI1 whole entry, looked up, the tested form may be a part): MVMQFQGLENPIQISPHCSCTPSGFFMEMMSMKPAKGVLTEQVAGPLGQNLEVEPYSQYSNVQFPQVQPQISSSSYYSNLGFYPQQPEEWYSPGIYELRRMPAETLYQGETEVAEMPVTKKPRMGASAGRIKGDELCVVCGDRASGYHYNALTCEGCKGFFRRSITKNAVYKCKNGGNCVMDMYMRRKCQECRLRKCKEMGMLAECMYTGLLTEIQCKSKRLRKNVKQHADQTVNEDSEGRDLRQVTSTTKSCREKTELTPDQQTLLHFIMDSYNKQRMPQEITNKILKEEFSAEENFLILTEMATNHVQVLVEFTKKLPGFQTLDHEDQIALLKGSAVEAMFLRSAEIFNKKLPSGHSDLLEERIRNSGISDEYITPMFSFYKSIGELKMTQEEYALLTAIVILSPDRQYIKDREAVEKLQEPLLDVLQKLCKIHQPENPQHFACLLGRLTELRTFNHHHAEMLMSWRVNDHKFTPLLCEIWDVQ

With `Nc1cccc(S(=O)(=O)c2cccc(N)c2)c1`, the call in test [1], in test [2], in test [3], in test [4], in [5] and in [6] was inactive. The outcome in test [7], in [8], in test [9], in [10] and in test [11] was inactive.

As to `CC(=O)C(C)=O`, the compound was classed as inactive in [1], in [2], in test [3], in test [4], in test [12] and in test [5]. Besides, the call in test [6], in [7], in test [8], in test [13], in [10] and in test [11] was inactive. Also, the AC50 in [9] was 37.4 µM (active).

Turning to `CC(C=O)Cc1ccc(C(C)C)cc1` (centres undefined), the compound was called inactive in [1], in [3], in test [4], in test [14], in [12] and in [5]. The call in [6], in [7], in test [8], in test [13], in test [10] and in [11] was inactive.

Take `CNCCCC12CCC(c3ccccc31)c1ccccc12`: the result in test [1], in test [2], in [3], in test [4], in test [6] and in [8] was inactive. In addition, in test [13], the call was inactive. The concentration at half-maximal activity (AC50) in [7] was 11.1 µM (active); in test [11] it was 16 µM (active).

For the compound `CCC(C)CCCC(C)(C)O` (centres undefined), the compound was called inactive in [1], in test [5], in test [6], in [7], in test [8] and in test [13]. Besides, the call in test [9], in test [10] and in test [11] was inactive.

For the compound `CCCCCCCCCCCCOCCO`, the compound was classed as inactive in test [1], in test [4], in test [14], in test [12], in test [5] and in test [13]. For the same compound, the AC50 is 52.5 µM (active) in test [6]; 56.6 µM (active) in [7]; 50.2 µM (active) in [8]; 54 µM (active) in test [9]; 56.5 µM (active) in test [10].

With `CCCCCCC#CC(=O)OC`, the result in test [1], in test [3], in [4], in [14], in [5] and in test [6] was inactive. Besides, the compound was classed as inactive in [7], in test [8] and in test [10]. Also, the AC50 in test [9] was 21.6 µM (active).

Take `Cc1ccc(C(=O)c2cc(O)c(O)c([N+](=O)[O-])c2)cc1`: in test [1], the AC50 was 144 µM (active). Besides, the outcome in test [3], in test [4], in [14], in test [6], in [7] and in test [8] was inactive. Also, the outcome in test [13], in test [9] and in [11] was inactive.

On to `NC(N)=NC(=O)c1nc(Cl)c(N)nc1N`, for which the compound was called inactive in test [1], in [4], in test [14], in test [5], in test [6] and in test [8]. In addition, the outcome in test [13] and in [11] was inactive. Besides, the AC50 in test [9] was 62.6 µM (active).

Consider `O=C1NC(=O)c2ccccc21`, for which the outcome in test [15], in test [16], in test [4], in [5], in [6] and in [7] was inactive. The call in test [8], in test [13], in [9] and in [10] was inactive.
